Measurements taken from the supplement of paper PMC7411054.
Counter-ions that a name gives are not always drawn.

What was measured:
Test in all cases: phenotypically active (imaging signature differs from DMSO and reproducible) at any of 0.3-9 uM (binary (1 = active, 0 = inactive)); higher = active
Settings in all cases: treatment time: 24 h
A549-ACTB-RAB5A = test system: A549-ACTB-RAB5A
How it was run: (§1)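 Phenotypic activity depended on meeting both a deviation and a reproducibility criterion. The fifteen gene-edited A549, HepG2 and WPMY1 reporter lines were treated at 0.3, 1, 3 or 9 µM for 24 h, four wells each, then imaged live with features normalised to solvent control wells. Deviation required ≥3 of 4 wells past the 95th percentile of control Euclidean distances, and reproducibility a median replicate Pearson correlation above the 95th percentile of non-replicates.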

A549-CANX-COX4 = test system: A549-CANX-COX4
How it was run: as §1

A549-GM130-SQSTM1 = test system: A549-GM130-SQSTM1
How it was run: as §1

A549-TP53BP1-CLTA = test system: A549-TP53BP1-CLTA
How it was run: as §1

A549-TUBA1B-RELA = test system: A549-TUBA1B-RELA
How it was run: as §1

HepG2-ACTB-RAB5A = test system: HepG2-ACTB-RAB5A
How it was run: as §1

HepG2-CANX-COX4 = test system: HepG2-CANX-COX4
How it was run: as §1

HepG2-GM130-SQSTM1 = test system: HepG2-GM130-SQSTM1
How it was run: as §1

HepG2-TP53BP1-CLTA = test system: HepG2-TP53BP1-CLTA
How it was run: as §1

HepG2-TUBA1B-RELA = test system: HepG2-TUBA1B-RELA
How it was run: as §1

WPMY1-ACTB-RAB5A = test system: WPMY1-ACTB-RAB5A
How it was run: as §1

WPMY1-CANX-COX4 = test system: WPMY1-CANX-COX4
How it was run: as §1

WPMY1-GM130-SQSTM1 = test system: WPMY1-GM130-SQSTM1
How it was run: as §1

WPMY1-TP53BP1-CLTA = test system: WPMY1-TP53BP1-CLTA
How it was run: as §1

WPMY1-TUBA1B-RELA = test system: WPMY1-TUBA1B-RELA
How it was run: as §1

Measured: phenotypically active

C[N+]1(C)CCC(=C(c2ccccc2)c2ccccc2)CC1 [diphemanil]
inactive: A549-ACTB-RAB5A 0 | A549-CANX-COX4 0 | A549-GM130-SQSTM1 0 | A549-TP53BP1-CLTA 0 | A549-TUBA1B-RELA 0 | HepG2-ACTB-RAB5A 0 | HepG2-CANX-COX4 0 | HepG2-GM130-SQSTM1 0 | HepG2-TP53BP1-CLTA 0 | HepG2-TUBA1B-RELA 0 | WPMY1-ACTB-RAB5A 0 | WPMY1-CANX-COX4 0 | WPMY1-GM130-SQSTM1 0 | WPMY1-TP53BP1-CLTA 0 | WPMY1-TUBA1B-RELA 0

C/N=C(\NC#N)NCCSCc1nc[nH]c1C [cimetidine]
inactive: A549-ACTB-RAB5A 0 | A549-CANX-COX4 0 | A549-GM130-SQSTM1 0 | A549-TP53BP1-CLTA 0 | A549-TUBA1B-RELA 0 | HepG2-ACTB-RAB5A 0 | HepG2-CANX-COX4 0 | HepG2-GM130-SQSTM1 0 | HepG2-TP53BP1-CLTA 0 | HepG2-TUBA1B-RELA 0 | WPMY1-ACTB-RAB5A 0 | WPMY1-CANX-COX4 0 | WPMY1-GM130-SQSTM1 0 | WPMY1-TP53BP1-CLTA 0 | WPMY1-TUBA1B-RELA 0

COC(=O)C1CC23C=CCN4CCC5(c6ccccc6NC15[C@H]2C)C43 (stereo not given in full) [Vindolinine dichlorhydrate]
inactive: A549-ACTB-RAB5A 0 | A549-CANX-COX4 0 | A549-GM130-SQSTM1 0 | A549-TP53BP1-CLTA 0 | A549-TUBA1B-RELA 0 | HepG2-ACTB-RAB5A 0 | HepG2-CANX-COX4 0 | HepG2-GM130-SQSTM1 0 | HepG2-TP53BP1-CLTA 0 | HepG2-TUBA1B-RELA 0 | WPMY1-ACTB-RAB5A 0 | WPMY1-CANX-COX4 0 | WPMY1-GM130-SQSTM1 0 | WPMY1-TP53BP1-CLTA 0 | WPMY1-TUBA1B-RELA 0

COc1ccc2c3c([nH]c2c1)[C@H]1C[C@H]2[C@H](C[C@@H](O)[C@H](OC)[C@H]2C(=O)O)CN1CC3 [Reserpinic acid hydrochloride]
inactive: A549-ACTB-RAB5A 0 | A549-CANX-COX4 0 | A549-GM130-SQSTM1 0 | A549-TP53BP1-CLTA 0 | A549-TUBA1B-RELA 0 | HepG2-ACTB-RAB5A 0 | HepG2-CANX-COX4 0 | HepG2-GM130-SQSTM1 0 | HepG2-TP53BP1-CLTA 0 | HepG2-TUBA1B-RELA 0 | WPMY1-ACTB-RAB5A 0 | WPMY1-CANX-COX4 0 | WPMY1-GM130-SQSTM1 0 | WPMY1-TP53BP1-CLTA 0 | WPMY1-TUBA1B-RELA 0

Nn1nnc2ccccc21
inactive: A549-ACTB-RAB5A 0 | A549-CANX-COX4 0 | A549-GM130-SQSTM1 0 | A549-TP53BP1-CLTA 0 | A549-TUBA1B-RELA 0 | HepG2-ACTB-RAB5A 0 | HepG2-CANX-COX4 0 | HepG2-GM130-SQSTM1 0 | HepG2-TP53BP1-CLTA 0 | HepG2-TUBA1B-RELA 0 | WPMY1-ACTB-RAB5A 0 | WPMY1-CANX-COX4 0 | WPMY1-GM130-SQSTM1 0 | WPMY1-TP53BP1-CLTA 0 | WPMY1-TUBA1B-RELA 0

O=C1N(c2ccccc2)c2ccccc2C1(Cc1ccncc1)Cc1ccncc1 [linopirdine]
inactive: A549-ACTB-RAB5A 0 | A549-CANX-COX4 0 | A549-GM130-SQSTM1 0 | A549-TP53BP1-CLTA 0 | A549-TUBA1B-RELA 0 | HepG2-ACTB-RAB5A 0 | HepG2-CANX-COX4 0 | HepG2-GM130-SQSTM1 0 | HepG2-TP53BP1-CLTA 0 | HepG2-TUBA1B-RELA 0 | WPMY1-ACTB-RAB5A 0 | WPMY1-CANX-COX4 0 | WPMY1-GM130-SQSTM1 0 | WPMY1-TP53BP1-CLTA 0 | WPMY1-TUBA1B-RELA 0

NS(=O)(=O)Cc1noc2ccccc12 [zonisamide]
inactive: A549-ACTB-RAB5A 0 | A549-CANX-COX4 0 | A549-GM130-SQSTM1 0 | A549-TP53BP1-CLTA 0 | A549-TUBA1B-RELA 0 | HepG2-ACTB-RAB5A 0 | HepG2-CANX-COX4 0 | HepG2-GM130-SQSTM1 0 | HepG2-TP53BP1-CLTA 0 | HepG2-TUBA1B-RELA 0 | WPMY1-ACTB-RAB5A 0 | WPMY1-CANX-COX4 0 | WPMY1-GM130-SQSTM1 0 | WPMY1-TP53BP1-CLTA 0 | WPMY1-TUBA1B-RELA 0

CC(=O)CCCCn1c(=O)c2c(ncn2C)n(C)c1=O [Pentoxifylline]
inactive: A549-ACTB-RAB5A 0 | A549-CANX-COX4 0 | A549-GM130-SQSTM1 0 | A549-TP53BP1-CLTA 0 | A549-TUBA1B-RELA 0 | HepG2-ACTB-RAB5A 0 | HepG2-CANX-COX4 0 | HepG2-GM130-SQSTM1 0 | HepG2-TP53BP1-CLTA 0 | HepG2-TUBA1B-RELA 0 | WPMY1-ACTB-RAB5A 0 | WPMY1-CANX-COX4 0 | WPMY1-GM130-SQSTM1 0 | WPMY1-TP53BP1-CLTA 0 | WPMY1-TUBA1B-RELA 0

CC1Cc2ccccc2N1NC(=O)c1ccc(Cl)c(S(N)(=O)=O)c1 (stereo not given) [indapamide]
inactive: A549-ACTB-RAB5A 0 | A549-CANX-COX4 0 | A549-GM130-SQSTM1 0 | A549-TP53BP1-CLTA 0 | A549-TUBA1B-RELA 0 | HepG2-ACTB-RAB5A 0 | HepG2-CANX-COX4 0 | HepG2-GM130-SQSTM1 0 | HepG2-TP53BP1-CLTA 0 | HepG2-TUBA1B-RELA 0 | WPMY1-ACTB-RAB5A 0 | WPMY1-CANX-COX4 0 | WPMY1-GM130-SQSTM1 0 | WPMY1-TP53BP1-CLTA 0 | WPMY1-TUBA1B-RELA 0

COc1ccc([C@H]2CNC(=O)C2)cc1OC1CCCC1 [(S)-(+)-Rolipram]
inactive: A549-ACTB-RAB5A 0 | A549-CANX-COX4 0 | A549-GM130-SQSTM1 0 | A549-TP53BP1-CLTA 0 | A549-TUBA1B-RELA 0 | HepG2-ACTB-RAB5A 0 | HepG2-CANX-COX4 0 | HepG2-GM130-SQSTM1 0 | HepG2-TP53BP1-CLTA 0 | HepG2-TUBA1B-RELA 0 | WPMY1-ACTB-RAB5A 0 | WPMY1-CANX-COX4 0 | WPMY1-GM130-SQSTM1 0 | WPMY1-TP53BP1-CLTA 0 | WPMY1-TUBA1B-RELA 0

CCCC(=O)O [Sodium butyrate]
inactive: A549-ACTB-RAB5A 0 | A549-CANX-COX4 0 | A549-GM130-SQSTM1 0 | A549-TP53BP1-CLTA 0 | A549-TUBA1B-RELA 0 | HepG2-ACTB-RAB5A 0 | HepG2-CANX-COX4 0 | HepG2-GM130-SQSTM1 0 | HepG2-TP53BP1-CLTA 0 | HepG2-TUBA1B-RELA 0 | WPMY1-ACTB-RAB5A 0 | WPMY1-CANX-COX4 0 | WPMY1-GM130-SQSTM1 0 | WPMY1-TP53BP1-CLTA 0 | WPMY1-TUBA1B-RELA 0
